This note sets out measurements from PubChem BioAssay (NCI).

Values joined by “and” are separate entries in the source; they are usually repeats but may differ in a detail not shown here. Equal values may be shown once. This is part of a sample that, as a whole, favours compounds with a hit. Of some 83,000 tested, about 20% had one in any assay.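 Cell lines were cultured in 96-well plates, exposed to a single compound concentration, and assessed for percent growth 48 hours later.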 Active and inactive are the calls of the source. The calls were made as follows: active = growth percent below 10; inactive = the rest.

In the assay the test system is HL-60(TB) leukemia. The experiment in a line: NCI-60 one-dose screen, 48 h (100 = growth as untreated, 0 = no growth, -100 = all killed). Conditions: 10 µM unless noted.
Consider `COc1ccc(-c2nc3ccc(-c4nnc(SCc5ccccc5)o4)cc3[nH]2)cc1OC`, for which the growth is 78.4% (inactive). Consider `COc1ccc(-c2nc3ccc(-c4nnc(SCC(=O)Nc5ccc(/C(C)=N\O)cc5)o4)cc3[nH]2)cc1`, for which the growth was 77.6% (inactive).

In the case of `Cc1occc1C(=O)NN1C(=O)/C(=C/C=C/c2ccc([N+](=O)[O-])o2)SC1=S`, the growth is 0.964% (active). In the case of `COc1cccc(/C=C/c2nc3ccccc3c(=O)n2CC(=O)Nc2ccc(Cl)cc2)c1`, the growth was 115% (inactive). With `CCOC(=O)CNC(=O)CN(Cc1ccccc1)C(=O)[C@@]1(C)CCC[C@]2(C)[C@H]3C[C@H]4C(C(C)C)=C[C@]3(CC[C@H]21)[C@@H]1C(=O)OC(=O)[C@@H]14`, the growth is 9.46% (active).

Consider `Cc1ccc(F)cc1N/C=c1\s/c(=C(\C#N)C(=O)Nc2ccccc2)n(-c2ccccc2)c1=O`, for which the growth is 111% (inactive). As for `Cc1ccc(C(=O)Nc2cc(-c3ccncc3)cc(C(F)(F)F)c2)cc1C#Cc1cnc2cccnn12`, the growth was 16.8% (inactive). Regarding `O=c1c2ccccc2nc(COc2ccccc2)n1/N=C/c1ccc(N2CCCC2)cc1`, the growth was 101% (inactive). The figure for `COc1cc(-c2nc3ccc(C)cc3[nH]2)ccc1OCc1nnc(-c2ccc(Br)cc2)o1` is -34.8% (active); for `COc1ccc2nc(Cl)c(-c3cc(-c4ccccc4)nc(=S)[nH]3)cc2c1` it is 19.6% (inactive). For `CCCCCCn1c(O)c(N=Nc2nc(-c3cc4ccccc4oc3=O)cs2)c2ccccc21`, the growth is 87.8% (inactive).

As for `Cc1oc(-c2ccccc2)nc1CN[C@@H]1C[C@@H]2C[C@H]([C@H]1C)C2(C)C`, the growth is -23.7% (active). To `CC1=C(C(=O)OC(C)C)C(c2ccc(O)cc2)NC(=S)N1` (stereo not given) belongs 88.1% (inactive).

For the compound `CCOc1ccc2ncc(C#Cc3cncc(C(=O)Nc4ccc(CN5CCN(C)CC5)c(C(F)(F)F)c4)c3)n2n1`, the growth was 1.2% (active). The figure for `CC1=C(C#N)C2=NNCC(c3ccccc3)=NN2C(c2ccccc2)=C1` is 138% (inactive); for `O=C1Nc2ccc(F)cc2/C1=C/C(=O)c1cc2ccccc2oc1=O` it is 85.6% (inactive); for `Nc1nc(Nc2ccc(Cl)cc2)n(Cc2cccc(Br)c2)n1` it is -14.2% (active). For the compound `O=C1C=CC(=CC=C2N(Cc3ccc4ccccc4c3)c3ccccc3N2Cc2ccc3ccccc3c2)C=C1`, the growth is -26.5% (active) and -21.5% (active).

On to `Nc1cc(-c2c[nH]c3ccc(F)cc23)nc2cc(-c3c[nH]c4ccccc34)nn12`, for which the growth is -0.0986% (active). Consider `CCCCc1c(Nn2cnnn2)no[n+]1[O-]`, for which the growth is 37.9% (inactive).

In the case of `COc1ccc(N=Nc2c(N)nn3c(-c4ccc(OC)c(OC)c4)ccnc23)cc1`, the growth was 92% (inactive). To `COc1c(F)ccc(C(=O)Nc2ccc3nc(NC(=O)C4CCCN(S(=O)(=O)c5cccc(C(F)(F)F)c5)C4)sc3c2)c1F` (stereo not given) belongs 72.1% (inactive). As to `COc1ccc(NC(=O)Cn2c3c(sc2=O)[C@H]2[C@@H](O)[C@@H](O)[C@H](O)[C@@H]2CS3)cc1`, the growth is 98.1% (inactive).

Take `Nc1nn2c(-c3cc4cc(Br)ccc4oc3=O)ccnc2c1N=Nc1ccccc1`: the growth was 92.7% (inactive). Turning to `O=C(NN1C(=O)/C(=C/C=C/c2ccc([N+](=O)[O-])o2)SC1=S)c1cccc(O)c1`, the growth was -2.32% (active). Regarding `COc1ccc(C(=O)/C=C/c2ccc(OC)c(OCc3ccccc3)c2)cc1OC`, the growth was 2.91% (active). For the compound `COC1=C[C@@]23CCC(=O)N2CCc2cc4c(cc2[C@H]3[C@H]1OC(=O)C(C)(C)O)OCO4`, the growth is 87% (inactive). Consider `O=C(c1ccccc1)c1ccc2nc(-c3cccc(Cl)c3)[nH]c2c1`, for which the growth is 97.6% (inactive). On to `CC1(C)CC[C@]2(C(=O)O)CC[C@]3(C)C(=CCC4[C@@]5(C)C[C@@H](O)[C@@H]6OC(c7cccc(Br)c7)OC[C@@]6(C)C5CC[C@]43C)C2C1` (stereo not given in full), for which the growth was 7.87% (active).

As for `O=C(CSc1nc2ccccc2c(=O)[nH]1)Nc1ccccc1C(=O)O`, the growth is 103% (inactive). For `CC(C)(C)C(=O)c1c2c(c3ccc4c5ccccc5ccc4n13)C(=O)c1ccccc1C2=O`, the growth was 94.2% (inactive). For the compound `CCCn1c(=O)c2[nH]c(-c3ccc(OCc4nc5ccc(C)cc5[nH]4)cc3)nc2n(CCC)c1=O`, the growth is 4.56% (active). The figure for `COc1c(F)ccc(C(=O)Nc2ccc3nc(NC(=O)C4CCCN(S(=O)(=O)c5ccc(C(F)(F)F)cc5)C4)sc3c2)c1F` (stereo not given) is 101% (inactive).

Regarding `Cn1cc(-c2nnc(N)nc2-c2c[nH]c3ccc(F)cc23)c2cccnc21`, the growth is 10.2% (inactive). For the compound `Nc1nn2c(-c3cc4cc(Br)ccc4oc3=O)ccnc2c1N=Nc1ccc(Br)cc1`, the growth was 98.5% (inactive). For the compound `C=CCSc1nnc(-c2ccc(-c3nc4ccc(Cl)cc4[nH]3)cc2)o1`, the growth is 29.8% (inactive). The figure for `CCCCCCCCCc1ccc(C(=O)Nc2cc(C)ccc2C(=O)OC)cc1` is 97.1% (inactive). For `COc1ccc(-c2cc(C(=O)N=Nc3c(O)[nH]c4ccccc34)c3ccccc3n2)cc1`, the growth is 56.2% (inactive). On to `Clc1ccc(CNc2nc(SCCN3CCOCC3)nc3c2cnn3CC(Cl)c2ccc(Br)cc2)cc1` (stereo not given), for which the growth was -9.78% (active). As for `COc1ccc2cc([C@H](C)C(=O)NCc3ccccc3)ccc2c1`, the growth was 5.91% (active).
